HT1080 IDH1KD tx: qHTS for induction of synthetic lethality in tumor cells producing 2HG: qHTS for the HT-1080-IDH1KD cell line | HT-1080 IDH1 knockdown viability, ATP luminescence, 48 h | AID 686971, 2013 | 360,000 tested, 2% active | Potency, µM (top dose mostly 46.1 µM), usual class: cytotoxic
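After a 2 h attachment period, IDH1KD HT-1080 cells took pin-transferred compound for 48 h at 37 °C; ATP-based luminescence after 10 min room-temperature reagent incubation reported viability.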
HT1080NT lethal: qHTS for induction of synthetic lethality in tumor cells producing 2HG: qHTS for the HT-1080-NT fibrosarcoma cell line; HT-1080-NT fibrosarcoma viability, CellTiter-Glo ATP luminescence, 48 h; Potency, µM (series often up to 46.1 µM), most hits filed as cytotoxic; 360,000 tested, 1.6% active; AID 686970, 2013;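 also: NT is the 2HG producing partner of a matched IDH1 knockdown line; nearly all actives have a fitted effect of over 55% in size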
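750 cells/well, RPMI + 5% FBS; 2 h settle, compound pin-transfer, 48 h at 37 degrees C. CellTiter-Glo 10 min RT, luminescence. Normalized to DMSO and media-only wells.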
KB-3-1 cytotox: qHTS assay for MDR1-selective chemotherapeutics: Primary screen using the parental adenocarcinoma cell KB-3-1; Potency, µM (highest dose often 46.1 µM), hits mostly cytotoxic; 400,000 tested, 1.4% active; AID 1347075, 2019; KB-3-1 viability, CellTiter-Glo ATP luminescence, 72 h; also: nearly all actives have a fitted effect of over 60% in size
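Parental KB-3-1 viability, qHTS format: 72 h compound exposure, 37 °C; CellTiter-Glo; media-only wells and DMSO plates as controls; concentration-effect fits on corrected data.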
KB-V1 MDR tox: qHTS assay for MDR1-selective chemotherapeutics: Primary screen using the drug-selected MDR subline cells KB-V1; 400,000 tested, 3.4% active; Potency, µM (titrated, usually from 46.1 µM), actives largely listed as cytotoxic; KB-V1 MDR cells viability, CellTiter-Glo, 72 h; AID 1347076, 2019; also: nearly all actives have a fitted effect of over 60% in size
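KB-V1, DMEM (no phenol red) + 10% FBS; cpd pin-transferred, titration series; 72 h, 37 degrees C; CellTiter-Glo, luminescence. Data normalized, curve-fit.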
Of the large screens only hits and unclear results are named; the others gave an inactive call. Most compounds without a hit are left out; they make up all but 5.7% or so of the library. Calls follow the shape of the dose curve; as a rule, active = well fitted curve in the direction sought with a large enough effect; inconclusive = small, poorly fitted or top-dose-only effect, or another doubt; inactive = no such curve, though single readings can be large; an effect the other way counts as inactive or inconclusive.

CC1CCCCN1CCCNC(=O)c1ccc2c(c1)sc1nc(-c3ccc(F)cc3)cn12 (stereo unspecified)	KB-V1 MDR tox 20.6µM (no result: HT1080 IDH1KD tx, HT1080NT lethal)
CN1CCN(c2ccc(-c3ccc4ccccc4n3)cc2)CC1	HT1080 IDH1KD tx inconclusive, HT1080NT lethal inconclusive, KB-V1 MDR tox 11.6µM
CCc1c(C(=O)Nc2cc(C)ccc2OC)[nH]c(C)c1C(C)=O	none
COc1ccc(C(CC(=O)N2CCCCC2)NC(=O)C(F)(F)F)cc1 (stereo unspecified)	none
Cc1cc(C(=O)Nc2cccc(F)c2)c2c(C)nn(-c3cccc(Cl)c3C)c2n1	KB-3-1 cytotox inconclusive (no result: HT1080 IDH1KD tx, HT1080NT lethal)
CCC(=O)N1CCCc2cc(S(=O)(=O)N3CCC(C(=O)Nc4ccc(C#N)cc4)CC3)ccc21	none (no result: HT1080 IDH1KD tx, HT1080NT lethal)
COc1ccc(CN(CCc2ccccc2)Cc2ccccc2)cc1OC	none
O=c1[nH]c(CN2CCN(S(=O)(=O)/C=C/c3ccccc3)CC2)nc2cc(Cl)ccc12	HT1080 IDH1KD tx 21µM, HT1080NT lethal 9.2µM, KB-3-1 cytotox 23µM, KB-V1 MDR tox inconclusive
CCCC(=Nc1ccccc1OC)C1=C(O)CC(c2ccccc2)CC1=O (stereo unspecified)	none
COc1ccc(NS(=O)(=O)c2ccc(C)c(C(=O)OC(C)C(=O)N3CCOCC3)c2)cc1 (stereo unspecified)	none
Cc1cccc(NC(=S)NNC(=O)c2ccccc2Br)c1	KB-V1 MDR tox inconclusive
CC(C)N(C(=O)c1sc2cc([N+](=O)[O-])ccc2c1Cl)C(C)C	KB-V1 MDR tox 21µM
COC(=O)C[C@H]1c2cc(F)ccc2S(=O)(=O)N1C1CC1	KB-V1 MDR tox inconclusive (no result: HT1080 IDH1KD tx, HT1080NT lethal)
CCc1noc(-c2ccc(NCc3ccccc3)c([N+](=O)[O-])c2)n1	none (no result: HT1080 IDH1KD tx, HT1080NT lethal)
COc1ccc(C(c2sc3ncnn3c2O)N2CCN(c3ccccc3F)CC2)cc1OC (stereo unspecified)	KB-3-1 cytotox 2.9µM, KB-V1 MDR tox 1.6µM
CN(C)c1cccc(S(=O)(=O)N2CCCN(S(=O)(=O)c3ccc4c(c3)OCCO4)CC2)c1	none (no result: HT1080 IDH1KD tx, HT1080NT lethal)
O=C1CC(N(CCc2ccccc2)C(=S)Nc2ccccc2)C(=O)N1c1ccccc1 (stereo unspecified)	HT1080 IDH1KD tx inconclusive, HT1080NT lethal inconclusive, KB-V1 MDR tox 16.4µM
COc1cc(NC(=O)C2=C(N3CCOCC3)/C(=C/c3ccc(Cl)cc3)CC2)cc(OC)c1OC	KB-V1 MDR tox inconclusive
Cc1ccc(-n2cc(C(=O)OCc3ccc(F)c(F)c3)c3ccccc3c2=O)cc1	none (no result: HT1080 IDH1KD tx, HT1080NT lethal)
CN1CCN(C(=S)NC(=O)/C=C/c2cccc3ccccc23)CC1	HT1080 IDH1KD tx inconclusive, HT1080NT lethal 10µM
O=C(NCc1ccccc1Cl)C1CCN(C(=O)N2CCOc3ccccc32)CC1	none (no result: HT1080 IDH1KD tx, HT1080NT lethal)
COc1ccc(Cl)cc1NC(=O)NC(C)c1ccncc1 (stereo unspecified)	KB-V1 MDR tox 18µM
c1coc(-c2nnc(SCc3nc4ccccc4[nH]3)o2)c1	KB-3-1 cytotox inconclusive, KB-V1 MDR tox 14.6µM
COC(=O)C1=CN(c2ccc(C(C)(C)C)cc2)C(N)=C(C#N)C1c1cccc2ccccc12 (stereo unspecified)	HT1080 IDH1KD tx inconclusive, HT1080NT lethal inconclusive, KB-3-1 cytotox inconclusive
Cc1[nH]c2ccccc2c(=O)c1C(=O)/C=C/c1ccccc1	HT1080 IDH1KD tx inconclusive, KB-3-1 cytotox inconclusive, KB-V1 MDR tox 14.6µM
CC(NC(=O)c1ccccc1NC(=O)CN1CCN(c2ccccc2O)CC1)c1ccccc1 (stereo unspecified)	KB-V1 MDR tox inconclusive
COc1ccccc1NC(=O)Nc1ccc(Br)cn1	none
Cc1c(C(=O)Nc2cccnc2)oc2ccc(Br)cc12	HT1080 IDH1KD tx inconclusive, HT1080NT lethal inconclusive, KB-3-1 cytotox 8.2µM, KB-V1 MDR tox 3.3µM
COc1cc([N+](=O)[O-])cc(/C=N\NC(=O)C2COc3ccccc3O2)c1O (stereo unspecified)	HT1080 IDH1KD tx 18µM, HT1080NT lethal inconclusive, KB-3-1 cytotox inconclusive, KB-V1 MDR tox inconclusive
